HTT cytoprotect: Huntington cell model cytoprotection by ATP luminescence; PC12 HTT-Q103 induced, cytoprotection, ATP luminescence, 40 h; 0.14% of 230,000 active; AID 1471; Potency, µM (titrated, usually from 56.4 µM), hits mostly activators; also: nearly all actives have a fitted effect of over 45% in size
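PC12 cells stably carrying ecdysone-inducible Htt exon 1 (Q103)–GFP were induced with 100 nM tebufenozide (final) alongside library compounds in a dose series. Cytoprotection was scored as retained ATP by ATPlite luminescence.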
GLA inh pH 4.5: alpha-galactosidase A (human) inhibition, pH 4.5; P06280; activity change, negative = inhibition, % at 105 µM; purified enzyme, 4-MU-alpha-Gal fluorescence, pH 4.5; AID 1467; 230,000 tested, under 10 active
Target sequence (P06280 whole entry, looked up): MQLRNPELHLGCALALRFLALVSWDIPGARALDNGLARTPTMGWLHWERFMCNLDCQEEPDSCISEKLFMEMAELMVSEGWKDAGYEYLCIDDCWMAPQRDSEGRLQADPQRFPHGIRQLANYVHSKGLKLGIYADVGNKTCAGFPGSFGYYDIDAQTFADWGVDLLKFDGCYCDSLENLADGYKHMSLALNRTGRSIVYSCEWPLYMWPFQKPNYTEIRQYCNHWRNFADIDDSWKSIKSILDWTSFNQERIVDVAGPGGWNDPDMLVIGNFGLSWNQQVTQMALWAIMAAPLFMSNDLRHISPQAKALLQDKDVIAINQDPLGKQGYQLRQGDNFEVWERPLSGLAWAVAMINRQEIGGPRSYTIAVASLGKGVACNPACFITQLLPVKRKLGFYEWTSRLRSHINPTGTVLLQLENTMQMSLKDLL
aGal spleen mod: inhibitors or activators of human alpha-galactosidase in spleen homogenate; P06280; human spleen homogenate, 4MU-alpha-Gal fluorescence, 40 min; Potency, µM (highest dose often 80 µM), actives largely listed as inhibitors; 0.008% of 240,000 active; AID 2107
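Human spleen homogenate (1 ug) as enzyme source, 4-methylumbelliferyl-alpha-D-galactopyranoside 1 mM final, citrate/phosphate pH 5.0 with 0.01% Tween-20. Compounds 40 min at 37C, NaOH/glycine stop; fluorescence Ex 365/Em 440, Hill-fit AC50.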
HTT aggregate: inhibitors of mutant huntingtin aggregate formation in PC12 cells | PC12 HttQ103-GFP aggregates, Acumen cytometry, 40 h | Potency, µM (top dose mostly 46.1 µM), most hits filed as inhibitors | 1.1% of 220,000 active; also: nearly all actives have a fitted effect of over 60% in size
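Multiplexed with ATP-based cell death, this channel scores GFP aggregates in PC12 cells expressing inducible HTTex1-Q103-GFP. Induction used 100 nM tebufenozide; compounds were tested in concentration series.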
Hits are given with their value; . = inactive; ? = inconclusive; / = no result shown; [ ] = dose if it differs, or a comment. Only some compounds are listed: those with a hit (about 1.2% of all), similar ones and a draw of the others. Calls follow the shape of the dose curve; as a rule, active = well fitted curve in the direction sought with a large enough effect; inconclusive = small, poorly fitted or top-dose-only effect, or another doubt; inactive = no such curve, though single readings can be large; an effect the other way counts as inactive or inconclusive.

SMILES	HTT cytoprotect	GLA inh pH 4.5	aGal spleen mod	HTT aggregate
Cc1ccc(-c2nnc(N3CCN(C(=O)Cn4c(=O)n(C)c5ccccc54)CC3)c3ccccc23)cc1	.	.	.	?
C=CC1=C2C=C(C3CC3)N(Cc3ccc4c(c3)OCO4)C=C2C(=O)C(C)(OC(=O)c2ccco2)C1=O (configuration not stated)	.[10 µM]	.	.[17.5 µM]	/
CCCC(=O)NC(c1ccc2c(c1)OCO2)c1cc(Cl)c2cccnc2c1O (configuration not stated)	.[10 µM]	.	.	2.82µM
COc1ccc(-c2ccc3c(n2)CCCN3C[C@H](O)CN2CCCc3nc(C)c(C)cc32)cc1	.[10 µM]	/	.[17.5 µM]	/
C=CCCC(=O)Nc1nc(C)c(-c2csc(Nc3cc(OC)ccc3OC)n2)s1	.	.	.	10µM
c1ccc2c(c1)CCN(c1ncnc3c1[nH]c1ccccc13)C2	.	.	.	11.2µM
Cc1c(C(=O)N(C)C2CCCCC2)sc2nc3ccc(N)cc3n12	.	.	.	/
Cc1ccc2nc(-c3ccc(NS(=O)(=O)c4ccccc4)cc3)sc2c1	.[10 µM]	.	.	.
N[C@@H](CSCCCO)C(=O)O	.	/	/	.
Cc1ccc(-c2nn(-c3ccccc3)cc2/C=N/NC(=O)c2ccc(Br)o2)cc1	.	.	.	7.1µM
CC1CCc2nc(N)c(C#N)c(-c3cccnc3)c2C1 (configuration not stated)	.[10 µM]	.	.	2µM
CCC(Nc1ncnc2ccc(-c3c(C)noc3C)cc12)c1ccccc1 (configuration not stated)	/	/	.	/
Oc1ccccc1CNc1cnc2ccccc2c1	.[10 µM]	.	.	35µM
CCOc1ccc(/C=N/NC(=O)C(C)N(c2ccc(OC)cc2)S(C)(=O)=O)cc1OCC (configuration not stated)	.	.	.	.
O=C(Nc1nc2ccc(S(=O)(=O)N3CCCCC3)cc2s1)c1ccncc1	.[10 µM]	.	.	3.55µM
O=[N+]([O-])c1cccc(CN2C(COCc3ccccc3)CCC=CS2(=O)=O)c1 (configuration not stated)	/	/	.	/
C[C@]12C=CC(=O)N[C@@H]1CC[C@@H]1C2CC[C@]2(C)C(C(=O)Nc3cc(C(F)(F)F)ccc3C(F)(F)F)CC[C@@H]12 (some centres not stated)	.	/	/	.
CCOC(=O)CNc1oc(-c2ccccc2)nc1-c1ccccc1	?	.	.	/
CC(=O)N1CCc2cc(S(=O)(=O)NC3CCCc4ccccc43)ccc21 (configuration not stated)	.[10 µM]	.	.	7.08µM
O=C(Nc1nc2ccc(S(=O)(=O)N3CCCCC3)cc2s1)c1cccnc1	.	.	.	.
Cc1ccc(C2C(C=Nc3c(C)n(C)n(-c4ccccc4)c3=O)=C(c3ccccc3)Oc3ccccc32)cc1 (configuration not stated)	.	.	.	22.4µM
COc1cccc(Nc2nc(NCC3CCCO3)c3ccccc3n2)c1 (configuration not stated)	.	.	.	10µM
CC(Nc1oc(-c2ccccc2)nc1-c1cccc2ccccc12)c1ccccc1 (configuration not stated)	.	.	.	/
O=c1c2ncn([C@@H]3O[C@@H]4COP(=O)(O)O[C@H]4[C@H]3O)c2nc2[nH]c(-c3ccccc3)cn12	/	/	.	/
C=CCc1cccc(/C=N/NC(=O)CN2CCN(Cc3ccccc3)CC2)c1O	/	/	.	/
SMILES	HTT cytoprotect	GLA inh pH 4.5	aGal spleen mod	HTT aggregate
O=C1c2ccccc2C(=O)C12OC2c1ccc(Cl)cc1Cl (configuration not stated)	.[10 µM]	.	.	25µM
COc1ccc2nc(NC(=O)C3CCN(S(=O)(=O)c4cccs4)CC3)sc2c1	.	.	.	?
CC(C)[C@H](/C=C/C[Si](C)(C)C)[C@H](C)C(O)/C=C/CCCOC(=O)C(C)(C)C (some centres not stated)	/	/	.	/
CCC(=O)/C=C1/Sc2ccccc2N1CC	.[10 µM]	.	.	7.1µM
O=C(Nc1ccc(C(=O)N2CCOCC2)cc1)Nc1cccc(Cl)c1	.[10 µM]	.	.	11µM
Cc1ccc(S(=O)(=O)Nc2ccc3nc(N)sc3c2)cc1	.[10 µM]	.	.	?
C=C/C1=C/Cc2ccccc2C(C[N+](=O)[O-])C(C(=O)OC)(C(=O)OC)C1 (configuration not stated)	.[10 µM]	/	.[17.5 µM]	/
CCC(C(=O)NC(N)=O)c1ccccc1 (configuration not stated)	.	/	/	.
Cn1cc(CN(CCCN2CCOCC2)C(=S)Nc2cccc(Cl)c2)c2ccccc21	.[10 µM]	.	.	?
Cn1c(SCCC#N)nnc1-c1ccc(F)cc1	.	.	.	.
CN(C1CCCCC1)S(=O)(=O)c1ccc(NC(=O)C2CCCCC2)cc1	.[10 µM]	.	.	1.8µM
CC1(C)CC(=O)C(C=Nc2cccc(/N=C/C3=C(O)CC(C)(C)CC3=O)n2)=C(O)C1	.	.	.	.
Cc1ccc(-c2c3c(nc4sc(C(N)=O)c(N)c24)CCC3)cc1	.	.	.	10µM
COc1ccc(OC)c(Nc2cc(-c3ccccc3)nc(N)n2)c1	.[10 µM]	.	.	1.3µM
COc1ccccc1-c1nnc(Sc2nc([N+](=O)[O-])nn2C)o1	17.8µM	.	.	/
Cc1nc2ccc(NS(=O)(=O)c3c(C)c(C)cc(C)c3C)cc2s1	.	.	.	13µM
COc1cc(-c2nc(S(=O)(=O)c3ccc(C)cc3)c(N(C)C)o2)cc(OC)c1OC	0.89µM	.	.	/
COc1ccccc1N1CCN(C(c2cccs2)C(C)NC(=O)c2cccnc2)CC1 (configuration not stated)	5.62µM	.	.	?
CC(=O)N[C@@H](CC(=O)O)C(=O)O	?	.	.	/
